Compound activity from PubChem.
TDP1 cell CPT – DT40-hTDP1 cell growth loss with CPT; 12% of 420,000 active; chicken DT40 Tdp1-/-;hTDP1 cells + 20 nM CPT, ATP luminescence, 48 h; Potency, µM (highest dose often 46.2 µM), without a hit: at the highest dose activity change, negative = growth inhibition, hits mostly inhibitors; further: potency means the concentration at half of the fitted maximal effect; nearly all actives have a fitted effect of over 55% in size
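Cell growth measured by CellTiter-Glo luminescence after a minimum 48 h, 37 C compound exposure with 20 nM CPT in Tdp1-knockout DT40 cells stably expressing hTDP1, seeded 400/well; qHTS titration format.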
DT40 TDP1 no CPT – qHTS for Inhibitors of human tyrosyl-DNA phosphodiesterase 1 (TDP1): qHTS in cells in absence of CPT | DT40 Tdp1-/- hTDP1 cells, no CPT, ATP luminescence, 48 h | Potency, µM (doses to about 46.2 µM), for the others: top-dose activity change, negative = growth inhibition, usual class: inhibitors | 15% of 420,000 active | AID 686978, 2013; further: potency means the concentration at half of the fitted maximal effect; nearly all actives have a fitted effect of over 55% in size
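Cells were dispensed at 400 per well, compounds added by pin tool, plates incubated ≥48 hr at 37 °C, then CellTiter-Glo added for 30 min at room temperature before luminescence reading. Line: DT40 Tdp1-/- complemented with hTDP1; camptothecin omitted.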
HT1080NT lethal – kills 2HG-producing HT-1080-NT fibrosarcoma cells. HT-1080-NT fibrosarcoma viability, CellTiter-Glo ATP luminescence, 48 h. AID 686970. 1.6% of 360,000 active. Potency, µM (top dose mostly 46.1 µM), inactives show at the top dose activity, negative = less viability, actives largely listed as cytotoxic;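 further: NT is the 2HG producing partner of a matched IDH1 knockdown line; potency means the concentration at half of the fitted maximal effect; 0% = DMSO-treated cells and -100% = media-only wells without cells; nearly all actives have a fitted effect of over 55% in size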
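Luminescent CellTiter-Glo readout after 48 hours of compound exposure at 37 degrees C defined viability of HT-1080-NT cells. Activity was normalized to DMSO wells and cell-free media wells; concentration-response curves were fitted and assigned curve classes.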
HT1080 IDH1KD tx – kills HT-1080 cells with IDH1 knockdown. HT-1080 IDH1 knockdown viability, ATP luminescence, 48 h. Potency, µM (highest dose often 46.1 µM), inactives show top-dose activity, negative = toxicity, most hits filed as cytotoxic. 2% of 360,000 active. AID 686971;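 further: potency means the concentration at half of the fitted maximal effect; 0% = DMSO wells and -100% = cell-free medium wells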
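CellTiter-Glo luminescence after 48 h compound exposure at 37 degrees C of IDH1-knockdown HT-1080 cells in 5% FBS RPMI. %Activity scaled between DMSO wells and cell-free media wells, with curves fitted and assigned curve classes.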
IL-1B inflam inh – inhibitors of inflammasome signaling (IL-1 beta secretion) | THP-1 LPS/ATP IL-1B secretion, AlphaLISA, 16 h; stronger effect = lower value | activity change, % at 57.5 µM | 4.7% of 360,000 active | AID 743279; in the data active means activity change below about -50%; inconclusive means mostly about -30% to -49%
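Secreted IL-1B measured by AlphaLISA bead assay after 16 h compound exposure of THP-1 cells; compounds (final up to 57.5 uM) added 1 h before LPS (250 ng/mL) and ATP (1.25 mM) stimulation; lower signal means less secretion.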
Starred values were filed as active, the others as inactive; u = inconclusive; x = no result given; [ ] = another dose, or the depositor's remark. Shown are actives, neighbours in structure and some others; about 19% of the full set was active somewhere. Unless noted, the call rests on the fitted dose curve; in most records, active means well fitted curve in the direction sought with a large enough effect; inconclusive means small, poorly fitted or top-dose-only effect, or another doubt; inactive means no such curve, though single readings can be large; an effect the other way counts as inactive or inconclusive. Unless noted, on the % scale 0 is the no-effect control and ±100 the full control effect.

SMILES | TDP1 cell CPT | DT40 TDP1 no CPT | HT1080NT lethal | HT1080 IDH1KD tx | IL-1B inflam inh
O=C(NCc1ccccc1Cl)c1cccc(C(F)(F)F)c1 | 3% | -14% | 18% | 11% | -80*
Cc1ccccc1C(=O)NCC(=O)O | -2% | -1% | 1% | 12% | 16
O=C1c2ccccc2C(Nc2ccc3c(c2)OCCO3)N1Cc1ccccc1 (centres undefined) | 29µM* | 16µM* | -27% | -17% | -3
COc1ccccc1CNC(=O)CSc1cc(C)[nH]c(=O)n1 | -2% | 10% | x | x | x
CCOC(=O)C1CCCN(S(=O)(=O)c2ccccc2)C1 (centres undefined) | 3% | -6% | 0% | -1% | -11
Cc1onc(-c2ccccc2)c1C(=O)OCC(=O)Nc1ccccc1Cl | u | 18µM* | -9% | -5% | -1
Cc1ccc(CN2CCN(CC(=O)NCc3ccc(Cl)cc3)C2=O)cc1 | u | -20% | -16% | -16% | -5
Cc1cc(C)c2cc(C#N)c(NCCOC(=O)c3ccccc3C)nc2c1 | -1% | u | 10% | 11% | -60*
CCc1nnc(NC(=O)[C@@H](NC(=O)c2cccc(S(=O)(=O)N(CC)CC)c2)C(C)C)s1 | -18% | -23% | 3% | -13% | -9
O=C(Nc1ccccc1C(=O)NCCCN1CCOCC1)c1ccc(Cl)cc1 | -25% | u | -9% | -1% | 0
CN(C)S(=O)(=O)c1ccc(S(=O)(=O)N(Cc2ccco2)Cc2ccccc2Cl)cc1 | 21µM* | 16µM* | 4% | 5% | 9
O=C(C[n+]1c(Cl)ccc2ccccc21)c1ccc2ccccc2c1 | -14% | -7% | x | x | x
CC(C)=CC(=O)OCC(=O)NC1CCCc2ccccc21 (centres undefined) | 8% | -14% | 16% | 15% | 19
CCC(Oc1ccccc1)C(=O)Nc1nnc(S(=O)(=O)N2CCCC2)s1 (centres undefined) | -5% | -12% | 1% | -10% | -27
Cc1ccc(C(NC(=O)C2CCN(CCOc3ccccc3)CC2)c2ccccn2)cc1 (centres undefined) | u | u | -16% | -12% | -55*
Cc1cc(OC(C)C)c2c(-c3ccccc3)cc(=O)oc2c1 | 23µM* | u | -6% | 1%[9.24 µM] | 44
CC(C)(C)N(Cc1ccccc1)C(=O)COC(=O)c1ccc(N2CCCC2=O)cc1 | u | 16µM* | 2% | 12% | -8
Cc1ccc(OCC(=O)Nc2cc(S(=O)(=O)N3CCCCC3)ccc2N2CCN(C)CC2)c(C)c1 | 15µM* | 9.2µM* | -15% | -1% | u
Cc1nc2sc(C(c3ccc(Cl)cc3)N3CCN(c4ccccc4F)CC3)c(O)n2n1 (centres undefined) | -20% | -30% | -15% | 0% | u
CCC(CC)CN1CCC(CN2C(=S)NC[C@@H]2[C@@H](C)CC)CC1 | 11% | -8% | 4% | 8% | -2
CCn1c(/C=C/c2c(C)n(CC)c3ccccc23)nc2ccccc2c1=O | u | u | 11% | 15% | 29
Fc1ccc(N2CCN(c3nc(CN4CCOCC4)nc4scc(-c5ccccc5)c34)CC2)cc1 | 23µM* | 15µM* | -29% | u | -1
Cc1cc(Cl)ccc1NC(=S)NCc1ccc(F)cc1 | 3% | u | u | u | -56*
CCc1ccc(C(=O)c2cn(CC(=O)Nc3ccc(OC)c(Cl)c3)c3nc(C)ccc3c2=O)cc1 | -22% | u | x | x | x
COC(=O)CC1COc2ccccc2N1S(=O)(=O)c1ccc(OC)cc1 (centres undefined) | 3.7µM* | 5.2µM* | u | 10µM* | 25
SMILES | TDP1 cell CPT | DT40 TDP1 no CPT | HT1080NT lethal | HT1080 IDH1KD tx | IL-1B inflam inh
Cc1cc(NC(=O)Nc2csc3c2CCCC3)ccc1Br | 8.2µM* | 9.2µM* | x | x | x
CCc1ccccc1C1C(=O)c2ccccc2C1=O | -3% | -35% | -1% | -2% | -13
CCc1ccc(NC(=O)CC2C(=O)N(c3ccc(Cl)cc3)C(=O)N2Cc2cccs2)cc1 (centres undefined) | 4.6µM* | 4.1µM* | x | x | x
Cc1ccc(/C=C2\SC(=S)N(CCC(=O)N3CCOCC3)C2=O)cc1 | 16µM* | 18µM* | 0% | 9% | 12
COc1cccc(CN2CCC(CO)(CC3CCCCO3)CC2)c1 (centres undefined) | 2% | -8% | -1% | 11% | 5
COCC(C)NC(=O)C1CC(c2cccc(Br)c2)=NO1 (centres undefined) | -28% | -5% | 0% | -5% | 13
CC(=O)N1CCN(C(=O)c2cc(C)nc3ccccc23)CC1 | -13% | u | -3% | -3% | 0
COc1ccc(C(=O)NCc2nnc(SCC(=O)Nc3ccc(C)cc3)n2-c2ccccc2)cc1 | u | -24% | x | x | x
Cc1ccc(S(=O)(=O)N(Cc2ccccc2)Cc2ccco2)cc1 | 9.2µM* | u | -4% | -6% | 2
CC1CCC(NC(=O)c2cc(C3CC3)nn2-c2ccccc2)CC1 (centres undefined) | u | u | -9% | 0% | u
COc1ccc(NC(=O)/C(C#N)=C/c2cc(C)n(-c3ccc(F)cc3)c2C)cc1 | -19% | -21% | x | x | x
O=S(=O)(c1ccc2nc(SCc3cccc(Cl)c3)[nH]c2c1)N1CCOCC1 | u | u | x | x | -17
C[N+]1([O-])[C@@H]2Cc3cc4c(cc3[C@@H]1Cc1cc3c(cc12)OCO3)OCO4 (some centres undefined) | -2% | 25% | 18% | 13% | 22
COC(=O)c1cc2ccc(OC)cc2c2cc(OC)c(OC)cc12 | u | u | -14% | -14% | -61*
Cc1ccccc1C(C)(O)c1cnc(C)n1Cc1ccccc1 (centres undefined) | 21µM* | 12µM* | -6% | 0% | -4
CCN(Cc1ccccc1)C(=O)/C=C/c1ccccc1[N+](=O)[O-] | 16µM* | u | 0% | -1% | 0
COc1ccc(C(=O)C=Cc2ccc(OCc3ccccc3)c(OC)c2)cc1OC | 7.3µM* | 4.6µM* | u | u | -90*
COc1ccc(NC(=O)Nc2cccc3ccccc23)cc1S(N)(=O)=O | 3% | 0% | 1% | -1% | 20
CC1CCCC(C)N1CCCNC(=O)Cn1ncc2c3ccccc3n(C)c2c1=O (centres undefined) | 1% | 2% | 9% | -4% | 0
